From PubChem BioAssay AID624045 (National Center for Advancing Translational Sciences (NCATS), 2012)
The source made the active and inactive calls. The call rests on the fitted dose curve; in most records, active means well fitted inhibition curve with a large enough effect; inactive means flat fitted curve, though single readings scatter.

molecular target: Dual specificity tyrosine-phosphorylation-regulated kinase 1A (Homo sapiens) (UniProt Q13627); assay: Reaction Biology data for inhibitors of DYRK1A: Probe SAR; conditions: Reaction Biology DYRK1A kinase assay, 10 uM ATP; series mostly up to 10 µM
Description: Alternative splicing of pre-mRNAs plays a major role in the regulation of eukaryotic gene expression. Alternative splicing is now thought to be one of the primary reasons for the complexity of higher organisms leading to an average of three protein isoforms per gene. Aberrant splicing can lead to a number of diseases and is known to play a role in rare genetic diseases such as progeria syndrome. Hutchinson-Gilford Progeria Syndrome (HGPS) is a pediatric premature aging disease caused by a spontaneous mutation in the lamin A/C (LMNA) gene due to a single point mutation in the lamin A gene effecting 1 in 4 million people. To identify both specific splicing modulators of the lamin A gene as well as general splicing modulators, a cell-based HTS assay was developed using a minigene reporter system (AIDs, 1459 & 1487). […] This AID summarizes the characterization of lead compounds in Dyrk1a. NIH Molecular Libraries Probe Production Centers Network [MLPCN] NIH Chemical Genomics Center [NCGC] MLPCN Grant: MH084827 Assay Submitter (PI): Tom Misteli
Compound IC50s were determined at Reaction Biology (http://www.reactionbiology.com) with ten concentration points starting at 10 uM in the assay using a 3-fold dilution series. The control compound staurosporine was also tested in the 10-dose IC50 mode with the same 3-fold serial dilution, again starting at 10 uM. All kinase reactions were performed using 10 uM ATP in the assay. 100% activity was taken from kinase reactions with DMSO alone (the vehicle used for compound stock solutions).

Compound | Potency
COc1cccc(-c2ccnc(NCc3ccc(Cl)cc3)n2)c1 | 6360 nM (active)
COc1ccc(-c2ccnc(NCc3ccc(Cl)cc3)n2)cc1 | 558 nM (active)
FC(F)(F)c1cccc(Nc2nccc(-c3ccc4c(c3)OCO4)n2)c1 | 10.4 nM (active)
c1cncc(CNc2ccnc(-c3ccc4cn[nH]c4c3)n2)c1 | 1430 nM (active)
c1cncc(CNc2nccc(-c3ccc4[nH]ncc4c3)n2)c1 | 60.8 nM (active)
Clc1ccc(CNc2nccc(-c3ccc4cn[nH]c4c3)n2)cc1Cl | 169 nM (active)
Clc1ccc(Nc2nccc(-c3ccc4c(c3)OCO4)n2)cc1 | 273 nM (active)
Clc1ccc(CNc2nccc(-c3ccc4[nH]ncc4c3)n2)cc1Cl | 128 nM (active)
Cc1c(-c2ccnc(NCc3ccc(Cl)cc3)n2)sc(=O)n1C | 62.9 nM (active)
c1nc(NCC2CCCO2)c2cc(-c3ccc4c(c3)OCO4)ccc2n1 (configuration not stated) | 24.3 nM (active)
Cc1nc(CN(C)c2ncnc3ccc(-c4ccc5[nH]ncc5c4)cc23)cs1 | 64.1 nM (active)
Clc1ccc(CNc2nccc(-c3ccc4c(c3)OCCO4)n2)cc1Cl | 18.2 nM (active)
Cc1nc(CN(C)c2ncnc3ccc(-c4ccc5c(c4)OCO5)cc23)cs1 | 5.2 nM (active)
Clc1ccc(CNc2ccnc(-c3ccc4c(c3)OCO4)n2)cc1Cl | inactive
COc1cccc(-c2ccnc(NCc3ccc(Cl)c(Cl)c3)n2)c1 | 4650 nM (active)
c1cncc(CNc2nccc(-c3ccc4c(c3)OCO4)n2)c1 | 7.1 nM (active)

Compound | Potency
Clc1ccc(CNc2ccnc(-c3ccc4[nH]ncc4c3)n2)cc1Cl | 2350 nM (active)
c1cncc(CNc2ncncc2-c2ccc3c(c2)OCO3)c1 | inactive
Cc1c(-c2ccnc(NCc3cccnc3)n2)sc(=O)n1C | 29.3 nM (active)
O=[N+]([O-])c1cc(Nc2nccc(-c3ccc4c(c3)OCO4)n2)cc(C(F)(F)F)c1 | 24.1 nM (active)
c1cc(-c2ccc3c(c2)OCO3)nc(Nc2ccc3c(c2)OCO3)n1 | 24.9 nM (active)
Clc1ccc(CNc2ncncc2-c2ccc3c(c2)OCO3)cc1Cl | 3450 nM (active)
Clc1cc(Cl)cc(CNc2ncncc2-c2ccc3c(c2)OCO3)c1 | 282 nM (active)
Brc1ccc(CNc2nccc(-c3ccc4c(c3)OCO4)n2)cc1Br | 79.3 nM (active)
Cc1nc(CNc2ncnc3ccc(-c4ccc5c(c4)OCO5)cc23)cs1 | 33.3 nM (active)
c1cncc(CNc2ccnc(-c3ccc4[nH]ncc4c3)n2)c1 | 349 nM (active)
Brc1cc(Br)cc(CNc2nccc(-c3ccc4c(c3)OCO4)n2)c1 | 10.7 nM (active)
COc1ccc(-c2ccnc(NCc3ccc(Cl)c(Cl)c3)n2)cc1 | 203 nM (active)
FC(F)(F)c1cc(Br)cc(Nc2nccc(-c3ccc4c(c3)OCO4)n2)c1 | 107 nM (active)
COc1ccc(-c2ccnc(NCc3ccc(Cl)c(Cl)c3)n2)cc1OC | inactive
Clc1ccc(CNc2ncncc2-c2ccc3c(c2)OCO3)cc1 | 4580 nM (active)
Clc1ccc(CNc2nccc(-c3ccc4c(c3)OCO4)n2)cc1Cl | 26.3 nM (active)
